Source: PubChem BioAssay AID1952 (The Scripps Research Institute Molecular Screening Center, 2009)
In all, about 2,400 compounds went through this assay and about 1,200 (50%) were called active. No stated cut-off is given here; in the data, active means inhibition above about 24%; inactive means the rest. The set was probably picked from earlier hits. These entries were drawn from the full list.

biological target: Neuropeptides B/W receptor type 1 (Homo sapiens) (UniProt P48145); experiment: GPR7 receptor antagonists, confirmation, cell-based, fluorescence, single concentration (AID 1952); conditions: GPR7-expressing cells, calcium fluorescence antagonist mode; at 4.4 µM; hits give high values;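 further: stimulated with the GPR7 agonist NPW; 0% = agonist plus vehicle and 100% = vehicle alone without agonist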
Sequence (P48145 whole entry, looked up): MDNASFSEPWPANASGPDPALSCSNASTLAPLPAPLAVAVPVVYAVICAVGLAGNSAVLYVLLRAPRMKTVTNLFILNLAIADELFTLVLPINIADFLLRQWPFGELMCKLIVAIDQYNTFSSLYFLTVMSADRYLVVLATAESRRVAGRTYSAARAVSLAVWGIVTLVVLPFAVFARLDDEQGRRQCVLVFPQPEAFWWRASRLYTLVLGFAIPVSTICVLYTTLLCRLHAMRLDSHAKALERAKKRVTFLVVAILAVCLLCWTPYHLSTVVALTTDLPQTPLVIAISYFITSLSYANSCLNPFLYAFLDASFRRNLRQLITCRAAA

Q: Which inhibition does the source give for COc1ccc(Br)cc1CNCCc1cccc(Cl)c1 here?
A: The inhibition was 32.7% (active).

Q: How did the inhibition turn out when CCOc1ccc(-c2cc(C)[n+](CCN(CC)CC)c(-c3ccc(OCC)cc3)c2)cc1 was run?
A: Its inhibition is 41.8% (active).

Q: Which inhibition does the source give for CCOC(=O)C1(Cc2ccc(Cl)cc2)CCN(C(C)CCn2cccn2)CC1 (stereo not drawn) here?
A: Its inhibition is 18.4% (inactive).
